Where “and” joins values, the source holds several entries; their conditions need not be identical. Equal entries are not always repeated. Results filed as inconclusive are left out. Entries that show only a call come without a potency. Calls of active or inactive are those of the source. Unless noted, calls follow the shape of the dose curve; as a rule, active = well fitted curve in the direction sought with a large enough effect; inconclusive = small, poorly fitted or top-dose-only effect, or another doubt; inactive = no such curve, though single readings can be large; an effect the other way counts as inactive or inconclusive.
Assays:
[1] = P-glycoprotein substrates identified in KB-3-1 adenocarcinoma cell line, qHTS therapeutic library screen (AID 1346986); details: KB-3-1 parental cells viability, CellTiter-Glo, 72 h; series mostly up to 44.5 µM; also: nearly all actives have a fitted effect of over 60% in size;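 also: potency is read from the fitted curve at half-maximal effect; potency is for cytotoxicity meaning loss of cell viability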
Outline: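 Compounds were tested in dose-response against KB-3-1 and KB-8-5-11 cells at 37 degree C for 72 h, and viability was measured by luminescence. AC50 values came from curve fitting with class-based activity calls.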

[2] = P-glycoprotein substrates identified in KB-8-5-11 adenocarcinoma cell line, qHTS therapeutic library screen (AID 1346987); details: KB-8-5-11 (P-gp overexpressing) viability, CellTiter-Glo, 72 h; series mostly up to 44.5 µM; also: nearly all actives have a fitted effect of over 65% in size; also: potency is read from the fitted curve at half-maximal effect
Outline: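 P-gp-mediated resistance screen: KB-8-5-11 cells treated 72 h with compounds in dose-response. CellTiter-Glo viability.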

[3] = biological target: Calcium and integrin-binding protein 1 (Homo sapiens) (UniProt Q99828); assay: Primary qHTS for Identification of Calcium Integrin Binding Protein 1 (CIB1) Competitor (AID 1508620); details: CIB1-GST / FITC-alphaIIb peptide fluorescence polarization; series mostly up to 114 µM;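 also: GST tagged CIB1 binding a fluorescein labelled alphaIIb integrin peptide tracer; top concentration of the series differs between compounds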
Calcium and integrin-binding protein 1 (Homo sapiens), sequence (Q99828 whole entry, looked up): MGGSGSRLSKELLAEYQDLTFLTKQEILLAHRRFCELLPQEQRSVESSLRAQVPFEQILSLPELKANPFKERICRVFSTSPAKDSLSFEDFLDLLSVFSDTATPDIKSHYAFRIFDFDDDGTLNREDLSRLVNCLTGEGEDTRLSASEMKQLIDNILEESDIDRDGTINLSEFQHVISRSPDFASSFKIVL
Outline: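 Fluorescence polarization competition: GST-tagged CIB1 (1 uM final) preincubated with compound 15 min at room temperature, then FITC-labelled alphaIIb peptide (100 nM final) added. After 15 min at room temperature, polarization read at Ex 480/Em 540.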

[4] = Primary qHTS for inhibitors of nuclear receptor binding SET domain protein 2 (NSD2) in an isogenic RCH-ACV NSD2 p.E1099K mutant (9B) (AID 1645876); details: RCH-ACV NSD2 E1099K (9B) viability, CellTiter-Glo, 72 h; series mostly up to 44.9 µM; also: nearly all actives have a fitted effect of over 70% in size; also: potency is read from the fitted curve at half-maximal effect
[5] = Primary qHTS for inhibitors of nuclear receptor binding SET domain protein 2 (NSD2) in an RCH-ACV wild type WT cells (2C) (AID 1645877); details: RCH-ACV (leukaemia line) NSD2 WT (2C) viability, CellTiter-Glo, 72 h; series mostly up to 44.9 µM; also: nearly all actives have a fitted effect of over 70% in size; also: potency is read from the fitted curve at half-maximal effect
[6] = biological target: Glutathione peroxidase 1 (Homo sapiens) (UniProt P07203); assay: Primary qHTS Assay for Inhibitors of Recombinant Selenoprotein Glutathione Peroxidase 1 (GPX1) (AID 1845191); details: recombinant GPX1, GR-coupled NADPH fluorescence, 15 min; series mostly up to 48.8 µM; also: nearly all actives have a fitted effect of over 65% in size
Glutathione peroxidase 1 (Homo sapiens), sequence (P07203 whole entry, looked up): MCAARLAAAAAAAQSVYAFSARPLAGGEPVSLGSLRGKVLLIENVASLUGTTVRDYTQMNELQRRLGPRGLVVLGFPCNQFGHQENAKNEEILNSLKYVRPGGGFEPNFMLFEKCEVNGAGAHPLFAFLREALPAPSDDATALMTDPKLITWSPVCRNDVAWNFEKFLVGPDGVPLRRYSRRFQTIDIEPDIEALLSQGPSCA
Outline: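 GR-coupled assay: compounds preincubated 30 min at room temperature with GPX1, then reaction started with CHP; final 10 nM GPX1, 1 mM GSH, 0.5 mM CHP, 0.5 mM NADPH, 100 nM GR, 0.01% BSA, pH 7.5 Tris buffer. NADPH fluorescence (340/450 nm) read at 0 and 15 min.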

[7] = qHTS drug screen for cell cycle checkpoint inhibitors in PARPi-resistant BRCA-mutant ovarian cancer cell lines. (AID 1963452; calls by dose curve); details: PEO1/OlaR viability, CellTiter-Glo luminescence, 96 h, stronger effect = lower value
Outline: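 PEO1, PEO4 and PEO1/OlaR ovarian cancer cells, 600 per well, exposed 96 h at 37C to a dilution series. Viability read by CellTiter-Glo luminescence, normalized to DMSO and empty wells; activity summarized as Z-AUC.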

[8] = biological target: Phospholipid hydroperoxide glutathione peroxidase GPX4 (Homo sapiens) (UniProt P36969); assay: Primary qHTS Assay for Inhibitors of Recombinant Selenoprotein Glutathione Peroxidase 4 (GPX4) (AID 1845192); details: recombinant GPX4, GR-coupled NADPH fluorescence, 15 min; series mostly up to 50 µM; also: nearly all actives have a fitted effect of over 65% in size
Phospholipid hydroperoxide glutathione peroxidase GPX4 (Homo sapiens), sequence (P36969 whole entry, looked up): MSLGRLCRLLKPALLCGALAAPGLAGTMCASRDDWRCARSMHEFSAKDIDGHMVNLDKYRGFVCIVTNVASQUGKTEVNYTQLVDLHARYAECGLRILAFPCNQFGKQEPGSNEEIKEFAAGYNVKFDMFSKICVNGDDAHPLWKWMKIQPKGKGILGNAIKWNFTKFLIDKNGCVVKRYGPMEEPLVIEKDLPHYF
Outline: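 GR-coupled assay: recombinant GPX4 preincubated 30 min with compound at room temperature; final 200 nM GPX4, 1 mM GSH, 0.5 mM cumene hydroperoxide, 0.5 mM NADPH, 100 nM GR, 0.01% BSA, pH 7.5 Tris. NADPH fluorescence (340/450 nm) read at 0 and 15 min.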

[9] = measured here: PEO1 parental Z-AUC

Row | SMILES | Potency [1] | Potency [2] | outcome [3] | Potency [4] | Potency [5] | Potency [6] | Z-AUC [7] | Z-AUC [7, 9] | Z-AUC ([7]; measured here: PEO4 Z-AUC) | Potency [8]
1 | CC1CN(CC(=O)Nc2ccc3c(c2)Cc2cccc(-c4cc(=O)cc(N5CCOCC5)o4)c2S3)CC(C)O1 (stereo not drawn) | inactive | inactive |  |  |  |  |  |  |  | 
2 | Clc1ccc2ncc(-c3cccc(NC4CCNCC4)n3)n2c1 | 3660 nM (active) | 16400 nM (active) | inactive | 366 nM (active) | 259 nM (active) | inactive |  |  |  | 
3 | CC(=O)Nc1ccc(C(=O)NC(C)(C)C)cc1 | inactive | inactive |  | inactive |  | inactive | 1.04 (inactive) | 0.805 | 0.364 | 
4 | CC(N)C1CCC(C(=O)Nc2ccncc2)CC1 (stereo not drawn) | inactive | inactive |  | inactive | inactive |  |  |  |  | 
5 | Clc1ccc2ncc(-c3cccc(NC4CCNC4)n3)n2c1 (stereo not drawn) | 820 nM (active) | 10300 nM (active) | inactive | 1300 nM (active) | 1160 nM (active) | inactive |  |  |  | 
6 | Cc1ccc([N+](=O)[O-])cc1S(=O)(=O)N(C)/N=C\c1cnc2ccc(Br)cn12 | 164 nM (active) | 231 nM (active) |  | 58 nM (active) | 51.7 nM (active) |  |  |  |  | 
7 | O=C(Nc1cccc(Nc2cc(Nc3cccc(C(F)(F)F)c3)ncn2)c1)C1CC1 | 920 nM (active) | 920 nM (active) |  | 731 nM (active) | 920 nM (active) | inactive |  |  |  | 
8 | Cc1[nH]c(/C=C2\C(=O)Nc3ccccc32)c(C)c1CCC(=O)O | inactive | inactive |  | inactive | inactive | inactive | 0.922 (inactive) | 0.668 | 0.162 | 
9 | CC(C)C(N)C(=O)OCC(CO)OCn1cnc2c(=O)[nH]c(N)nc21 (stereo not drawn) | inactive | inactive |  | inactive | inactive | inactive | 0.614 (inactive) | 1.06 | 1.36 | inactive
10 | COc1ccc2nc3ccc(OC)cc3c(SCCCN)c2c1 | inactive | inactive |  | inactive | inactive |  |  |  |  | 
11 | CCOc1ccc(/C=C2\SC(=O)N(CCN)C2=O)cc1 | inactive | inactive |  | inactive | inactive |  |  |  |  | 
12 | N#Cc1ccc(-c2c(-c3ncn[nH]3)sc(N3CCOCC3)c2C#N)c(F)c1 | 2060 nM (active) | 5800 nM (active) |  | 1.03 µM (active) and 934 nM (active) | 651 nM (active) and 1.18 µM (active) | inactive | -1.04 (inactive) | -1.47 | -1.34 | inactive

— PubChem BioAssay (NCATS)
